Results taken from PubChem BioAssay (NCATS).
Inconclusive results are not listed. Calls of active or inactive are those of the source. Unless noted, calls follow the shape of the dose curve; as a rule, active = well fitted curve in the direction sought with a large enough effect; inconclusive = small, poorly fitted or top-dose-only effect, or another doubt; inactive = no such curve, though single readings can be large; an effect the other way counts as inactive or inconclusive.

How the values were obtained:
[1] = Cell Viability - LYMP2-005 (AID 967); also: series mostly up to about 92 µM
Method in brief: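 Luciferase-based ATP quantitation served as the viability measure in human lymphoblastoid LYMP2-005 cells exposed to test compounds for 24 h at 37 C in complete culture medium. Potency (AC50) was obtained by fitting concentration-response curves with the Hill equation.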

[2] = Cell Viability - LYMP2-009 (AID 968); also: series mostly up to about 92 µM; nearly all actives have a fitted effect of over 55% in size
[3] = Cell Viability - LYMP2-011 (AID 969); also: nearly all actives have a fitted effect of over 60% in size
Method in brief: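 Luminescent ATP read-out (CellTiter-Glo, 30 min RT) after 24 hr compound exposure at 37 C in human lymphoblastoid cells, 2500 cells/well. Decreasing ATP indicates cytotoxicity; AC50 from standard Hill fit.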

[4] = Cell Viability - LYMP2-013 (AID 970); also: series mostly up to about 92 µM; nearly all actives have a fitted effect of over 55% in size
Method in brief: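 CellTiter-Glo luminescence (cellular ATP) read after 30 min at RT. Cells: human lymphoblastoid line, 2500/well, 24 hr compound exposure at 37 C. Tetraoctylammonium bromide positive control; AC50 via standard Hill fit of qHTS titrations.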

[5] = Cell Viability - LYMP2-015 (AID 971); also: nearly all actives have a fitted effect of over 55% in size
Method in brief: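 qHTS cytotoxicity: 2500 cells/well, 5 hr 37 C, compound 24 hr 37 C, CellTiter-Glo 30 min RT, luminescence. Loss of ATP = toxicity; AC50 via standard Hill fit.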

[6] = Cell Viability - LYMP2-017 (AID 972); also: series mostly up to about 92 µM; nearly all actives have a fitted effect of over 55% in size
Method in brief: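 Luminescent ATP read-out (CellTiter-Glo, 30 min RT) reports viable cell number. Cells: human lymphoblastoid line, 2500 per well, 5 hr preincubation, 24 hr compound exposure at 37 C. AC50 is derived from qHTS concentration-response data using the standard Hill model.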

[7] = Cell Viability - LYMP2-019 (AID 973); also: nearly all actives have a fitted effect of over 55% in size
Method in brief: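 qHTS, 1536-well; 2500 cells/well; 5 hr pre-incubation, 24 hr compound exposure, 37 C; CellTiter-Glo added, 30 min RT; luminescence read; AC50 via standard Hill equation.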

[8] = Cell Viability - LYMP2-021 (AID 974)
Method in brief: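 ATP luminescence (CellTiter-Glo, 30 min RT) after 24 h compound exposure at 37 C; 2500 human lymphoblastoid cells/well, 5 h settle beforehand. Cytotoxicity = concentration-dependent ATP drop, AC50 by Hill fit.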

[9] = Cell Viability - LYMP2-025 (AID 976); also: series mostly up to about 92 µM
Method in brief: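 CellTiter-Glo luminescence (cellular ATP) after 24 h compound exposure at 37 C; LYMP2-025 human lymphoblastoid cells, 2500/well, complete medium. Tetraoctylammonium bromide positive control. AC50 by Hill equation fit of qHTS concentration-response.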

[10] = Cell Viability - LYMP2-002 (AID 977); also: series mostly up to about 92 µM
Method in brief: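 Human lymphoblastoid cells (2500/well) in complete medium were preincubated 5 hr at 37 C, then exposed to compounds for 24 hr at 37 C. Intracellular ATP was read by CellTiter-Glo luminescence; AC50 came from Hill-equation concentration-response fits.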

[11] = Cell Viability - LYMP2-007 (AID 979);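 also: cells exposed to compound for 24 h before reading; nearly all actives have a fitted effect of over 60% in size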
Method in brief: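 qHTS cytotoxicity: 2500 cells/well, 5 hr 37 C settle, compound 24 hr 37 C, CellTiter-Glo 30 min RT, luminescence. Decrease in ATP = toxicity. AC50 by standard Hill equation; tetraoctylammonium bromide positive control.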

[12] = Cell Viability - LYMP2-008 (AID 980); also: nearly all actives have a fitted effect of over 60% in size
Method in brief: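 Luminescent ATP read-out (CellTiter-Glo, 30 min RT) after 24 hr compound exposure at 37 C of human lymphoblastoid cells in complete medium. Decrease in ATP taken as cytotoxicity; AC50 derived by standard Hill fit of qHTS concentration-response data.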

[13] = Cell Viability - LYMP2-010 (AID 981); also: nearly all actives have a fitted effect of over 55% in size
Method in brief: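 qHTS cytotoxicity, 1536-well: 2500 cells/well, 5 hr settle, 24 hr compound at 37 C, CellTiter-Glo 30 min RT, luminescence read. Decrease in ATP = toxicity; AC50 via standard Hill equation. Positive control tetraoctylammonium bromide.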

[14] = Cell Viability - LYMP2-012 (AID 982)
[15] = Cell Viability - LYMP2-014 (AID 983); also: series mostly up to about 92 µM; nearly all actives have a fitted effect of over 50% in size
Method in brief: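 2500 cells/well, 5 hr 37 C; cpd 24 hr 37 C, complete medium; CellTiter-Glo 30 min RT, luminescence; ATP loss = toxicity; AC50 via Hill eqn; tetraoctylammonium bromide positive control.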

[16] = Cell Viability - LYMP2-016 (AID 984); also: nearly all actives have a fitted effect of over 55% in size
Method in brief: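 Concentration-dependent ATP depletion measured in LYMP2-016 lymphoblastoid cells, 24 h, 37 C; luciferase-based luminescent detection; Hill-equation AC50.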

[17] = Cell Viability - LYMP2-018 (AID 985); also: nearly all actives have a fitted effect of over 50% in size
Method in brief: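 2500 cells/well; 5 hr 37 C; cmpd 24 hr 37 C, complete medium; CellTiter-Glo 30 min RT; luminescence. Tetraoctylammonium bromide positive control. AC50 via Hill fit.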

[18] = Cell Viability - LYMP2-020 (AID 986)
Method in brief: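 qHTS, 2500 cells/well; 5 hr then 24 hr compound exposure, 37 C; CellTiter-Glo luminescence after 30 min RT; ATP decrease taken as cytotoxicity; AC50 via Hill equation; tetraoctylammonium bromide positive control.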

[19] = Cell Viability - LYMP2-022 (AID 987); also: nearly all actives have a fitted effect of over 55% in size
Method in brief: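 Luminescent ATP read-out (CellTiter-Glo, 30 min, RT) after 24 hr, 37 C compound exposure of 2500 human lymphoblastoid cells/well in complete medium. Cytotoxicity taken as concentration-dependent ATP loss; AC50 from standard Hill equation.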

[20] = Cell Viability - LYMP2-024 (AID 988); also: nearly all actives have a fitted effect of over 60% in size
Method in brief: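 ATP-based luminescence (CellTiter-Glo, 30 min RT) after 24 h compound exposure at 37 C of 2500 lymphoblastoid cells/well; decrease in ATP taken as cytotoxicity. qHTS concentration-response fitted to standard Hill equation for AC50.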

[21] = Cell Viability - LYMP2-026 (AID 989); also: nearly all actives have a fitted effect of over 50% in size
Method in brief: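 qHTS cytotoxicity: 2500 cells/well, 5 hr 37 C, compound 24 hr 37 C, CellTiter-Glo 30 min RT, luminescence. Tetraoctylammonium bromide positive control. AC50 via standard Hill fit.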

[22] = Cell Viability - LYMP1-002 - Assay at 24 hr (AID 993)
Method in brief: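 CellTiter-Glo luminescence (intracellular ATP) after 24 h compound exposure, 37 C, in LYMP1-002 human lymphoblastoid cells; decreased ATP taken as cytotoxicity. AC50 from standard Hill fit of concentration-response curves.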

[23] = Cell Viability - LYMP1-002 - Assay at 40 hr (AID 994); also: nearly all actives have a fitted effect of over 60% in size
Method in brief: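 qHTS cytotoxicity; 2500 cells/well, 5 hr 37 C settle, compound 40 hr 37 C. CellTiter-Glo, 30 min RT, luminescence (ATP). Concentration-response, Hill fit → AC50. Pos. ctrl tetraoctylammonium bromide.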

[24] = qHTS Assay for Identification of Small Molecule Inducers of Hypoxia Response (AID 2120; active = well fitted curve in the direction sought with a large enough effect in the signal ratio, with a control signal flat, not every such curve was filed as active; the % refers to the signal ratio)
Method in brief: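 Read-out: CCF4 FRET emission ratio 460nm/530nm (excitation 405nm), converted to %Activity, with AC50 fitted across a compound titration. ME-180 cells carried an HRE-driven beta-lactamase reporter; compound exposure 17 h, 37 degrees C.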

[25] = target: Estrogen receptor (Homo sapiens) (UniProt P03372); assay: qHTS assay for small molecule antagonists of estrogen receptor alpha signaling (AID 588513; active = well fitted curve in the direction sought with a large enough effect in the signal ratio, with a control signal flat, not every such curve was filed as active; the % refers to the signal ratio)
Chain of Estrogen receptor (Homo sapiens) (P03372 whole entry, looked up): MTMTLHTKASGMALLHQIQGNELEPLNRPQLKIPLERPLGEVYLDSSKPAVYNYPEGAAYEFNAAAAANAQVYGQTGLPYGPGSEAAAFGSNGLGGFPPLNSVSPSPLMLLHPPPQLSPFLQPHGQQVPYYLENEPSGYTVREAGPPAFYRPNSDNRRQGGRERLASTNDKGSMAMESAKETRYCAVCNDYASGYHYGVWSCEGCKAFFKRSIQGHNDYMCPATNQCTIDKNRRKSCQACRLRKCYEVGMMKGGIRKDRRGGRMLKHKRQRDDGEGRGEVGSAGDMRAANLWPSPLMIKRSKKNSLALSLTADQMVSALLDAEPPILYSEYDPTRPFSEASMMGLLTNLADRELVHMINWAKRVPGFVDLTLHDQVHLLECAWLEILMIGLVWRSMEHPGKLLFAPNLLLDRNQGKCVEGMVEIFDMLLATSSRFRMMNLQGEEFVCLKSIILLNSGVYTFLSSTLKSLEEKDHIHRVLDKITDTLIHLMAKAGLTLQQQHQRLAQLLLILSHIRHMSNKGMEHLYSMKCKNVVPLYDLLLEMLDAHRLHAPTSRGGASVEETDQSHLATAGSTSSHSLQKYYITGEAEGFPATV
Method in brief: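 Antagonist-mode qHTS in ER-alpha-UAS-bla HEK 293 cells: compound titration, 0.5nM estradiol for 18 h, CCF4 fluorescence, Hill-derived IC50.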

[26] = target: Glucocorticoid receptor (Homo sapiens) (UniProt P04150); assay: qHTS assay for small molecule antagonists of glucocorticoid receptor signaling (AID 588533; active = well fitted inhibition curve with a large enough effect in the signal ratio, with a control signal flat, not every such curve was filed as active; the % refers to the signal ratio;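 also: cells stimulated with 2 nM dexamethasone as agonist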)
Chain of Glucocorticoid receptor (Homo sapiens) (P04150 whole entry, looked up): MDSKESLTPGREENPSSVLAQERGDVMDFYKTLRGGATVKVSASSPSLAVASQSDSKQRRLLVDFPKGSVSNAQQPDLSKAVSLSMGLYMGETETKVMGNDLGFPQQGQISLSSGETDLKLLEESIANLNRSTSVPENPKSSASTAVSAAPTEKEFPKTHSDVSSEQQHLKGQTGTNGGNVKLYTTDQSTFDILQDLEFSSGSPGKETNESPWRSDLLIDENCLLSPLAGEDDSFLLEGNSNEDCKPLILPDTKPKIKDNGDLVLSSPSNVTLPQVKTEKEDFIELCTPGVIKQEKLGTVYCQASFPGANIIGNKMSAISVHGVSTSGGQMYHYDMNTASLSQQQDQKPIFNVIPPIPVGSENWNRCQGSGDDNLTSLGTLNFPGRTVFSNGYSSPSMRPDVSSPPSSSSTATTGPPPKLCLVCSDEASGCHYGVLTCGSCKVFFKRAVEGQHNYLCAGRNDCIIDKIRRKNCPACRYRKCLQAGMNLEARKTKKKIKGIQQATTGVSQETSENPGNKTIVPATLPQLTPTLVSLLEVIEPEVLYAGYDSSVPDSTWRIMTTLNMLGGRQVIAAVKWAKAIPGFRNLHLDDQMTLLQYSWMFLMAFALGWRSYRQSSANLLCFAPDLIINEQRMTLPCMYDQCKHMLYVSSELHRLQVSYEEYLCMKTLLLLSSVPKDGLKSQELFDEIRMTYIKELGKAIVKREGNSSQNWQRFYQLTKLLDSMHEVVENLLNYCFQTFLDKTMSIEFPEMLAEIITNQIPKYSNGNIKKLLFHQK
Method in brief: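 Antagonist-mode qHTS: compound titrations added to GRE-bla HeLa cells, then dexamethasone 2 nM final; 18 h, 37 C. CCF4 FRET fluorescence normalized to dexamethasone and DMSO; IC50 from Hill fit.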

[27] = qHTS assay for small molecule disruptors of the mitochondrial membrane potential - 1 hr assay (AID 651754; calls by dose curve; also: nearly all actives have a fitted effect of over 35% in size)
Method in brief: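 Read-out: dye fluorescence at 490 nm ex/535 nm em (monomers) and 540 nm ex/590 nm em (aggregates) in HepG2 cells. Compound exposure 1 hr at 37C, followed by 30 min dye loading.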

[28] = target: Tumor necrosis factor (Homo sapiens) (UniProt P01375); assay: qHTS assay to identify small molecules that stimulate Tumor Necrosis Factor-alpha (TNF-alpha) secretion (AID 651757; active = well fitted curve in the direction sought with a large enough effect in the signal ratio; the % refers to the signal ratio)
Chain of Tumor necrosis factor (Homo sapiens) (P01375 whole entry, looked up): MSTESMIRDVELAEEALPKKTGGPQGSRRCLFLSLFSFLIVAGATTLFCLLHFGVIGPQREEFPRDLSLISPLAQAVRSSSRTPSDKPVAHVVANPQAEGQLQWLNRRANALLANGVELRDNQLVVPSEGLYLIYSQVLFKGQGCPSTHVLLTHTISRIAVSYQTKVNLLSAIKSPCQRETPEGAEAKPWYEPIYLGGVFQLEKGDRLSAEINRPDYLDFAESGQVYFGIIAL
Method in brief: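 THP-1 cells, 3000/well; compound 17 hrs, 37 C; add cryptate/XL665 anti-TNF-alpha antibody pair; 3 hr RT; TR-FRET (HTRF) read of secreted TNF-alpha. Quantitative HTS format.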

[29] = target: Nuclear receptor ROR-gamma (Homo sapiens) (UniProt P51449); assay: qHTS assay for small molecule antagonists of the retinoid-related orphan receptor gamma (ROR-gamma) signaling pathway (AID 651802)
Chain of Nuclear receptor ROR-gamma (Homo sapiens) (P51449 whole entry, looked up): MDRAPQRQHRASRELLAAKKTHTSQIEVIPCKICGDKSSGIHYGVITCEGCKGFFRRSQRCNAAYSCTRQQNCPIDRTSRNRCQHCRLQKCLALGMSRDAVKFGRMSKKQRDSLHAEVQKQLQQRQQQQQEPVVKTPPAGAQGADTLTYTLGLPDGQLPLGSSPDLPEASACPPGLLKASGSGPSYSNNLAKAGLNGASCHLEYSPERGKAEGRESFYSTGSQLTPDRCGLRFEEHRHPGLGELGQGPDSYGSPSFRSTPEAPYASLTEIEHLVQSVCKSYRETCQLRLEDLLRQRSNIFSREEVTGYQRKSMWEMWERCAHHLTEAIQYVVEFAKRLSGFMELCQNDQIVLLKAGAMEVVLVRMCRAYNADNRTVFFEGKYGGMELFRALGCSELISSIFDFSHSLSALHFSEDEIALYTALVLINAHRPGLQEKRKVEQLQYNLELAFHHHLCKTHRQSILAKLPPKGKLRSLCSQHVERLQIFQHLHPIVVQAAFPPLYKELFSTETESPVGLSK
Method in brief: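 Luciferase read-out: ONE-Glo luminescence after 30 min at room temperature, following 16hr doxycycline induction at 37C, 5% CO2 of CHO cells with TET-inducible ROR and RORE-LUC reporter; decreased luminescence = reduced reporter activity.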

[30] = qHTS assay for small molecule antagonists of the retinoid-related orphan receptor gamma (ROR-gamma) signaling pathway - cell viability counter screen (AID 720652; active = well fitted curve in the direction sought with a large enough effect in the repeat runs; an effect the other way counts as inactive or inconclusive;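 also: CHO reporter cells with doxycycline-induced ROR-gamma expression; series mostly up to about 92 µM; compound exposure lasted 16 hr before ATP read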)
Method in brief: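 CHO RORE-LUC/TET-ROR line, 1,000 cells/well, 37 C 5% CO2 5 hr; cpd or DMSO + doxycycline induction, 16 hr. CellTiter-Glo, 30 min RT, luminescence = ATP content.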

Measured: Potency

CC12CCC(CC1=O)C2(C)C (stereo not given)
inactive: [1] | [2] | [3] | [4] | [5] | [6] | [7] | [8] | [9] | [10] | [11] | [12] | [13] | [14] | [15] | [16] | [17] | [18] | [19] | [20] | [21] | [22] | [23] | [24] | [25] | [26] | [27] | [28] | [29] | [30]
